The values that follow come from PubChem BioAssay (Tox21).

Where “and” joins values, the source holds several entries; their conditions need not be identical. Identical values can stand only once. Inconclusive results are not listed. Calls of active or inactive are those of the source. Unless noted, calls come from the whole dose curve; as a rule, active = well fitted curve in the direction sought with a large enough effect in the repeat runs; inconclusive = weak or mixed curves; inactive = no such curve, though single readings can be large; an effect the other way counts as inactive or inconclusive.

Assay [1] in a line: qHTS assay to identify small molecule agonists of the vitamin D receptor (VDR) signaling pathway - cell viability counter screen (AID 743224). Note: nearly all actives have a fitted effect of over 50% in size. Note: potency is the fitted concentration of half-maximal effect. Summed up: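 Here cell health was gauged by luminescent ATP detection (CellTiter-Glo, 30 min RT) in VDR-bla cells that had been incubated with test compounds for 16 h at 37C and 5% CO2.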
Assay [2] in a line: qHTS assay to identify small molecule agonists of the NFkB signaling pathway - cell viability counter screen (AID 1159515; calls by dose curve; note: nearly all actives have a fitted effect of over 55% in size; note: potency is the fitted concentration of half-maximal effect). Summed up:
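5 hr compound treatment of NFkB-bla ME-180 cells (2,000/well, seeded overnight beforehand), followed by reporter substrate for 1.5 hr. CellTiter-Glo added afterward; luminescence after 30 min RT.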
(In qHTS, concentration-response curves come from the screen itself.)

Assay [3] is described as follows: qHTS assay to identify small molecule agonists of the endoplasmic reticulum stress response signaling pathway - cell viability counter screen (AID 1159517; calls by dose curve; note: nearly all actives have a fitted effect of over 50% in size; note: potency is the fitted concentration of half-maximal effect). Summed up:
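CellTiter-Glo was added to wells already read for beta-lactamase FRET, and luminescence was recorded 30 min later. Cells: ESRE-bla HeLa, 1,500 per well, compound exposure 5 hr at 37 C.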

The target in assay [4] is Nuclear receptor ROR-gamma (Homo sapiens) (UniProt P51449). Nature of the assay: qHTS assay to identify small molecule antagonists of the retinoid-related orphan receptor gamma (ROR-gamma) signaling pathway (AID 1159521; note: nearly all actives have a fitted effect of over 50% in size; note: potency is the fitted concentration of half-maximal effect). Put shortly: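 Inducible-expression reporter assay: doxycycline (1 uM final) switched on RORγ in CHO cells bearing a ROR response element-luciferase construct, with test compounds present from 2 h beforehand. Decreased luminescence after 16 h defined antagonist activity.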

The nature of assay [5]: qHTS assay to identify small molecule agonists of the AP-1 signaling pathway - cell viability counter screen (AID 1159525; calls by dose curve; note: nearly all actives have a fitted effect of over 55% in size; note: potency is the fitted concentration of half-maximal effect). Summed up:
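ME-180 AP-1-bla, 2500 cells/well, Opti-MEM + 0.5% dialyzed FBS; overnight 37 °C; cpd 15-pt titration, 5 h 37 °C; CellTiter-Glo 30 min RT; luminescence read; normalised to TOAB and DMSO controls.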

The nature of assay [6]: qHTS assay to identify small molecule agonists of the AP-1 signaling pathway (AID 1159526; calls by dose curve).
Assay [7] is described as follows: qHTS assay to identify small molecule antagonists of the retinoid-related orphan receptor gamma (ROR-gamma) signaling pathway - cell viability counter screen (AID 1159520). Note: nearly all actives have a fitted effect of over 50% in size. Note: potency is the fitted concentration of half-maximal effect. Put shortly: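 Tet-on ROR gamma CHO cells (1,000/well) were plated 4 hr, given compounds in DMSO for 2 hr at 37 C, then induced with 1 uM final doxycycline for 16 hr. Viability was read as ATP by CellTiter-Glo luminescence after 30 min.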

Assay [8] is described as follows: qHTS assay to identify small molecule agonists of the RXR signaling pathway - cell viability counter screen (AID 1159529). Note: nearly all actives have a fitted effect of over 50% in size. Note: potency is the fitted concentration of half-maximal effect. Put shortly:
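Counter screen: CellTiter-Glo luminescence. Cells: RXR-alpha-UAS-bla HEK 293T. Medium: 2% charcoal-stripped FBS. Treatment: 16 h, 37 C. Reagent incubation: 30 min, RT.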

The nature of assay [9]: qHTS assay to identify small molecule antagonists of the retinoid acid receptor (RAR) signaling pathway - cell viability counter screen (AID 1159551). Note: nearly all actives have a fitted effect of over 35% in size. Note: potency is the fitted concentration of half-maximal effect. Summed up: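 Seed C3RL4 cells; next day add compound, then retinol to 1 uM final; incubate 6 h at 37 C; add CellTiter-Glo; read luminescence after 30 min at RT.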
In assay [10] the target is Luciferin 4-monooxygenase (Photinus pyralis) (UniProt P08659). Nature of the assay: qHTS assay to identify small molecule inhibitors of firefly luciferase (AID 1224835). Note: series mostly up to about 120 µM; nearly all actives have a fitted effect of over 25% in size. Summed up: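 Quantitative HTS format; KM concentrations of both substrates. Purified P. pyralis FLuc activity quantified from luminescence images.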
A short description of assay [11]: qHTS assay to identify small molecule antagonists of the vitamin D receptor (VDR) signaling pathway - cell viability counter screen (AID 743225). Note: nearly all actives have a fitted effect of over 50% in size. Note: potency is the fitted concentration of half-maximal effect. Summed up: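 Same-well multiplex: following 16 h treatment of HEK 293T cells carrying a UAS-driven beta-lactamase reporter with compound and agonist (3 nM final), and a 2 h FRET substrate step, CellTiter-Glo was added and luminescence read after 30 min.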

Assay [12] is described as follows: qHTS assay to identify small molecule agonists of the retinoic acid receptor (RAR) signaling pathway (AID 1159553). Summed up:
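Activation of retinol signaling was monitored via a RARE luciferase reporter in C3RL4 cells. After 6 hr compound treatment at 37 C, detection reagent was added for 30 min at room temperature before luminescence reading.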

The nature of assay [13]: qHTS assay to identify small molecule antagonists of the estrogen related receptor (ERR) signaling pathway from Tox21 library - cell viability counter screen (AID 1224834). Note: nearly all actives have a fitted effect of over 30% in size. Note: potency is the fitted concentration of half-maximal effect. Put shortly: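 CellTiter-Fluor fluorescence measured; ERR cells; 17.5 h compound incubation at 37 C; 30 min reagent step.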
Assay [14] can be described thus: qHTS assay to identify small molecule antagonists of the retinoic acid receptor (RAR) signaling pathway (AID 1159552; note: nearly all actives have a fitted effect of over 50% in size; note: potency is the fitted concentration of half-maximal effect). Summed up:
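Antagonism of retinol-induced RARE reporter activity was measured in C3RL4 cells. Exposure to compounds and 1 uM final retinol lasted 6 hr at 37 C, with luminescence as endpoint.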

Assay [15] in a line: qHTS assay to identify small molecule agonists of the estrogen related receptor (ERR) signaling pathway (AID 1224820). Put shortly: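 Cells: ERR line from NTP, 2,000/well. Pre-incubation 6 h, 37 C/5% CO2. Compound (DMSO) pin transfer, 18 h 37 C. One-Glo, 30 min RT, luminescence.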
A short description of assay [16]: qHTS assay to identify small molecule agonists of the estrogen related receptor signaling pathway with the pleiotropic PPARgamma coactivator (PGC) (AID 1224823). Summed up:
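Steps: plate PGC/ERR cells at 2,000 cells/well; incubate 6 h, 37 C/5% CO2; pin-transfer compounds (DMSO); incubate 18 h, 37 C; add One-Glo; 30 min RT; read luminescence.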

For assay [17], the target named is Retinoic acid receptor RXR-alpha (Homo sapiens) (UniProt P19793). The assay can be described thus: qHTS assay to identify small molecule agonists of the RXR signaling pathway (AID 1159527; calls by dose curve; note: nearly all actives have a fitted effect of over 35% in size). Put shortly:
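Compounds in DMSO were added to RXR-alpha-UAS-bla HEK 293T cells kept in 2% charcoal-stripped serum, and incubated 16 hr at 37 C with 5% CO2. Reporter signal came from a 2 hr B/G FRET substrate step.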

The nature of assay [18]: qHTS assay to identify small molecule antagonists of the estrogen related receptor (ERR) signaling pathway (AID 1224819). Put shortly:
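qHTS in ERR cells, 2,000/well, 1536 format. Cpd (DMSO) added after 6 h settle, 18 h 37 C. One-Glo luminescence, 30 min RT.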

Chain of Luciferin 4-monooxygenase (Photinus pyralis) (P08659 whole entry, looked up): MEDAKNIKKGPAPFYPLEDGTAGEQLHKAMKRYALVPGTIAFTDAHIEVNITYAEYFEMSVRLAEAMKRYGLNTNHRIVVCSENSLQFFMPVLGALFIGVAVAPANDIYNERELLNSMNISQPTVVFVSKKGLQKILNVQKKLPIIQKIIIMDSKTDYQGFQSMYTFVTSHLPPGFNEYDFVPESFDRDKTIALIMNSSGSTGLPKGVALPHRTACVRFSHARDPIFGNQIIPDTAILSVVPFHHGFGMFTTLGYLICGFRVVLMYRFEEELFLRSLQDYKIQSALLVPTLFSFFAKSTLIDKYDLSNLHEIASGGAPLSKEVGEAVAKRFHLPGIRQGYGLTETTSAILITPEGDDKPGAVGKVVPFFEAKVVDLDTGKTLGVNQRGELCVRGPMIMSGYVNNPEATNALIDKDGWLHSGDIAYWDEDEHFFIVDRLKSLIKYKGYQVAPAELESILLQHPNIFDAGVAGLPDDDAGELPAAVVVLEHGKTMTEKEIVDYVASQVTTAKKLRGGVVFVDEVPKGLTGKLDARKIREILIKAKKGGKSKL
Chain of Retinoic acid receptor RXR-alpha (Homo sapiens) (P19793 whole entry, looked up): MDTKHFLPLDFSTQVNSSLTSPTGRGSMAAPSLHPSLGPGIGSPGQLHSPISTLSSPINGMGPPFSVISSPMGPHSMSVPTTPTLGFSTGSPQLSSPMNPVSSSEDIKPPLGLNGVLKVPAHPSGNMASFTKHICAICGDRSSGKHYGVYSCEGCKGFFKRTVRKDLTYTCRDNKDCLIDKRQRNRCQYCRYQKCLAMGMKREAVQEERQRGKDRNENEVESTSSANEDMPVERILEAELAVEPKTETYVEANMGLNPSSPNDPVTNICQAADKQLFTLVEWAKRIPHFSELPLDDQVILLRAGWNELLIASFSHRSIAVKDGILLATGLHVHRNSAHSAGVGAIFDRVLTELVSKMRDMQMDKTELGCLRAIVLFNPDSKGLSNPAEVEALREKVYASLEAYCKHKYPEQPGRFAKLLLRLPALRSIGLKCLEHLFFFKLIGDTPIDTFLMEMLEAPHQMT

With `Nc1c2ccccc2nc2ccccc12`, the Potency entry in [1], in assay [2], in [3], in [4], in [5] and in assay [6] was “inactive” in each case.
As to `CSc1ccc2c(c1)C(N1CCN(C)CC1)Cc1ccccc1S2` (stereo not drawn), the Potency is 23.7 µM (active) in assay [1], 23.9 µM (active) in assay [2], 19 µM (active) in assay [3] and 23.9 µM (active) in assay [8]. The Potency result in assay [7], in assay [5], in assay [9] and in assay [10] was “inactive” in each case.
With `Cc1onc(-c2c(Cl)cccc2Cl)c1C(=O)N[C@@H]1C(=O)N2[C@@H]1SC(C)(C)[C@@H]2C(=O)O`, the Potency entry in [1], in assay [11], in assay [2], in assay [3], in [7] and in [5] was “inactive” each time. For the same compound, the Potency entry in assay [8], in [9], in assay [12] and in assay [13] was “inactive” each time.
As to `CCc1oc2ccccc2c1C(=O)c1cc(Br)c(O)c(Br)c1`, the Potency result in assay [2], in assay [3], in assay [7], in assay [5], in assay [9] and in assay [14] was “inactive” in each case. The Potency result in assay [12] and in assay [10] was “inactive” in each case.
On to `CCN(CC)CCCC(C)Nc1c2ccc(Cl)cc2nc2ccc(OC)cc12` (stereo not drawn), for which the Potency in assay [11] is 23.9 µM (active); in assay [13], 5.96 µM (active). The Potency result in assay [2], in [3], in assay [7], in assay [5], in assay [9] and in assay [10] was “inactive” in each case. Also, the outcome in [15] and in assay [16] was inactive.
`CCN(CCC#N)c1ccc(N=Nc2c(Cl)cc([N+](=O)[O-])cc2Cl)cc1`: the Potency result in assay [1], in [2], in [3], in assay [7], in assay [5] and in assay [9] was “inactive” in each case. The Potency result in assay [14] is “inactive”. Moreover, in [13], the Potency was 15.4 µM (active).
Take `Oc1ccc2c(c1)-c1ccccc1C2`: the Potency entry in assay [2], in [3], in assay [4], in [5], in assay [6] and in [8] was “inactive” throughout. The Potency entry in [9], in assay [14] and in [13] was “inactive” each time.
For the compound `C[C@@H](NCCCc1cccc(C(F)(F)F)c1)c1cccc2ccccc12`, the Potency in assay [1] was 29.8 µM (active); in [11], 23.9 µM (active); in assay [2], 23.9 µM (active); in [3] it was 23.9 µM (active); in assay [7], 29.8 µM (active); in assay [5] it was 23.9 µM (active). Further, the Potency in assay [8] is 16.9 µM (active); in assay [9], 33.5 µM (active); in assay [14], 29.8 µM (active); in assay [13], 29.8 µM (active).
In the case of `CC/C(=C(\c1ccc(O)cc1)c1ccc(OCCN(C)C)cc1)c1ccccc1`, the Potency in assay [1] is 17.4 µM (active); in assay [11] it was 19.5 µM (active); in assay [2], 49.1 µM (active); in [3] it was 61.8 µM (active); in assay [7] it was 34.4 µM (active); in assay [5], 27.6 µM (active). The Potency in assay [8] was 21.9 µM (active); in assay [14], 68.7 µM (active); in [13], 68.7 µM (active). Further, the Potency result in assay [10] was “inactive”.
As for `CC(C)(C)CC(C)(C)c1ccc(OCCOCC[N+](C)(C)Cc2ccccc2)cc1`, the Potency is 38.9 µM (active) and 26.6 µM (active) in [1]; 24.5 µM (active) in [2]; 21.9 µM (active) in assay [3]; 54.4 µM (active) in assay [7]; 24.5 µM (active) in [5]; 6.91 µM (active) and 4.77 µM (active) in assay [8]. Further, the Potency in assay [9] was 61.1 µM (active); in [14], 43.2 µM (active) and 29.8 µM (active); in assay [13], 48.5 µM (active) and 13.3 µM (active). Also, in assay [10], the Potency entry is “inactive”.
On to `COc1c(C)c2c(c(O)c1C/C=C(\C)CCC(=O)O)C(=O)OC2`, for which the Potency result in [1], in assay [2], in [5], in assay [6], in assay [9] and in assay [14] was “inactive” in each case. Also, the Potency entry in [12] and in assay [10] was “inactive” each time. For the same compound, the Potency was 16.9 µM (active) in [3] and 0.133 µM (active) in [4].
On to `CO[Si](CCCNc1ccccc1)(OC)OC`, for which the Potency result in assay [1], in assay [11], in assay [2], in assay [3], in [4] and in [5] was “inactive” in each case. The Potency entry in assay [17], in [8], in assay [14], in assay [12], in assay [13] and in [10] was “inactive” throughout.
Turning to `O=C1Cc2cc(CCN3CCN(c4nsc5ccccc45)CC3)c(Cl)cc2N1`, the Potency in assay [11] was 23.9 µM (active); in [2], 23.9 µM (active); in assay [8], 23.9 µM (active); in assay [18] it was 20.3 µM (active); in assay [13], 29.8 µM (active). Besides, the Potency entry in [3], in assay [7], in assay [9], in assay [14] and in assay [12] was “inactive” each time. Moreover, the compound was classed as inactive in assay [15] and in [16].
